# Screening data (PubChem BioAssay)
# Hits are enriched below; roughly 0.97% of the tested compounds scored in any of these assays.
# RecA intein inh = inhibitors of M. tuberculosis RecA intein splicing. P9WHJ3. cell-free RecA intein splicing, fluorescence. inhibition, % (concentration not given with the values). 290,000 compounds, 0.75% hits; in the data active means inhibition above about 30%;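 further: 0% = vehicle wells and 100% = reference inhibitor control wells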
# TcdB GH inh = inhibitors of Clostridioides difficile toxin B glycohydrolase; P18177; TcdB glycohydrolase enzymatic assay, plate reader; inhibition, % at 9.99 µM; 350,000 compounds, 0.24% hits; AID 652162; in the data active means inhibition above about 10%
# MazF activator = MazEF (E. coli) toxin RNase activation. 350,000 compounds, 0.32% hits. FAM/BHQ RNA-DNA oligo cleavage fluorescence, 5 h. P0AE70. AID 504720. activation, % at 20 µM; in the data active means activation above about 50%
# Target sequence (P0AE70 whole entry, looked up): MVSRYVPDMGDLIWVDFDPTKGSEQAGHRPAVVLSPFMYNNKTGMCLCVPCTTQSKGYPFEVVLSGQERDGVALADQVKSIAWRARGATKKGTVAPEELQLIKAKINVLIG
# Rv3671c inh = Rv3671c (M. tuberculosis) protease inhibition. inhibition, % at 5.96 µM. AID 2606. 320,000 compounds, 0.048% hits. P9WHR9; in the data active means inhibition above about 38%;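 further: extracellular domain of Rv3671c used as enzyme; 0% = enzyme with DMSO and 100% = no enzyme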
# Target sequence (P9WHR9 whole entry, looked up, the tested form may be a part): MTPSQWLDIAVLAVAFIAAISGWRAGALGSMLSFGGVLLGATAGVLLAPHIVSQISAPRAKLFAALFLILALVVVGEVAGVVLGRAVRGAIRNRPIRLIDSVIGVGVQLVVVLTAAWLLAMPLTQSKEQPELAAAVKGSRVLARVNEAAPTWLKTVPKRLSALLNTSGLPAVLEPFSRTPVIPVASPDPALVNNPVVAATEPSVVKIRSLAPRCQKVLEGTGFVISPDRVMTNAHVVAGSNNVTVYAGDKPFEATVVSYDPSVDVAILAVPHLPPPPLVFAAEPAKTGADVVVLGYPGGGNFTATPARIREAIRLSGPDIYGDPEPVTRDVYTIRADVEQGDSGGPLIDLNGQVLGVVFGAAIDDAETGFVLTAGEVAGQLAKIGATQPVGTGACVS
# Mtb UGM inh = inhibitors of M. tuberculosis UDP-galactopyranose mutase. P9WIQ1. purified UGM, fluorescence polarization probe displacement. inhibition, % at 10 µM. 320,000 compounds, 0.06% hits; in the data active means inhibition above about 10%, passing the limit was not always enough
# Mtb bLac sens = beta-lactam sensitization of Mtb H37Rv; M. tuberculosis H37Rv growth with meropenem, percent inhibition; inhibition, % at 25 µM; 330,000 compounds, 0.27% hits; AID 434955; call rule not given here;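 further: growth measured after seven days incubation then overnight dye step; 0% = bacteria only wells and 100% = bacteria with antibiotic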
# * = called active by the depositor; i = inactive; / = no result given; + = active, no number.
SMILES,RecA intein inh,TcdB GH inh,MazF activator,Rv3671c inh,Mtb UGM inh,Mtb bLac sens
Cc1ccc(/C=[N+](/C)[O-])cc1,0,1,1,14,-1,0
Cc1cccc(Sc2c(C=O)c3ccccc3n2C)c1,30*,/,9,1,1,4
Cn1cc(/C=C2\C(=O)NC(=O)N(c3ccccc3)C2=O)c2ccccc21,-3,-1,i,-5,14*,98
O=C(O)C[C@H]1C[C@H]2c3cc(NC(=O)Cc4ccncc4)ccc3O[C@H]2[C@@H](CO)O1,/,-3,/,/,/,/
Cc1ccc(S(=O)(=O)Nc2cccnc2Oc2ccc(Cl)cc2)cc1,8,14*,10,0,-1,3
Oc1[nH]c2ccccc2c1N=Nc1ccc(F)cc1,-1,1,+,-12,0,8
N#C/C(=C\c1cn(CCOc2ccccc2)c2ccccc12)C(=O)NCc1cccs1,-6,/,59*,-6,-3,-5
C=CCOC(=O)C1=C(C)OC(N)=C(C#N)C1c1ccco1 (configuration not stated),-1,0,-6,0,0,0
CCNC(=O)[C@@H]1[C@@H](CO)[C@@H]2Cn3c(ccc(-c4ccc(F)cc4)c3=O)[C@@H]2N1Cc1cc(F)ccc1F,/,0,/,/,/,/
Cc1[nH]nc2c1C1(CCOC1C)C(C#N)=C(N)O2 (configuration not stated),-1,/,3,0,-9,0
CC(=O)/C=C1/C(=O)Nc2ccccc21,62*,0,1,-3,-3,79
COC(=O)CN1C(=O)C2(C(C#N)=C(N)Oc3n[nH]c(-c4cccs4)c32)c2ccccc21 (configuration not stated),9,/,4,0,4,-4
O=[N+]([O-])c1ccc(Oc2cccc(F)c2)c2ccncc12,73*,/,-6,-6,-1,-5
Cc1nc2ccccc2c2c1C(=O)N(c1cccc(C(=O)O)c1)C2=O,45*,-2,3,1,-1,6
CC(=O)C1=C(O)C(=O)N(c2ccc(O)cc2)C1c1cccc([N+](=O)[O-])c1 (configuration not stated),-1,5,2,4,0,-2
Cn1c(-c2ccc(F)c(F)c2)cc2onc(-c3ccccc3)c2c1=O,/,10*,1,-9,0,-6
COC(=O)Nc1nc(-c2ccccc2)c(C(=O)c2ccc(Cl)cc2)s1,5,/,52*,3,-1,-11
COc1cc(NC(=O)CSc2c3c(nc4ccccc24)CCC3)cc(OC)c1OC,6,1,4,-2,-3,-5
Cc1c(N2C(=O)/C(=C\c3ccc(N(C)C)cc3)N(C)C2=S)c(=O)n(-c2ccccc2)n1C,/,/,131*,-144,-3,11
CCCCC[n+]1cccc2c3ccccc3ccc21,-1,1,7,-2,0,9
O=S(=O)(Nc1cc(Sc2ncn[nH]2)c(O)c2ccccc12)c1ccccc1,/,-6,-17,/,/,/
Cc1nc(S(=O)(=O)N(C)Cc2ccccc2)c(C#N)c(C)c1Cl,-3,64*,3,-6,-2,5
O=S(=O)(Cc1cccc(F)c1)c1c[nH]c2ccccc12,4,15*,-20,-3,3,4
O=C(NNc1ccc(-c2csnn2)cc1)c1ccccc1C(F)(F)F,-3,12*,-1,3,-4,94
CCOC(=O)COc1ccc(C(c2c(C)[nH][nH]c2=O)c2c(C)[nH][nH]c2=O)cc1,-1,-1,18,-4,1,3
SMILES,RecA intein inh,TcdB GH inh,MazF activator,Rv3671c inh,Mtb UGM inh,Mtb bLac sens
CSCCNCc1c(C(=O)N2CCOCC2)nc2c(C)cccn12,6,1,6,0,0,-11
CC(=O)n1c(C=Nc2ccc(Cl)cc2)c(O)c2ccccc21,-16,1,+,6,2,0
Cc1c(Cl)cccc1NC(=O)CSCc1cc(=O)[nH][nH]1,85*,/,0,-4,6,-9
COc1ccc(OCCn2cc(/C=C(\C#N)C(=O)NCc3ccco3)c3ccccc32)cc1,-8,0,9,11,0,-3
C/C(CC(=O)NC1CCCC1)=N\NC(=O)Cc1cccs1,-1,/,0,8,0,-5
O=C1CC[C@@H]2c3[nH]c4ccc(Br)cc4c3CCN12,/,0,/,/,/,/
C[C@H](CO)N1C[C@H](C)[C@H](CN(C)Cc2ccc(Cl)c(Cl)c2)Oc2ccc(NC(=O)CCN3CCOCC3)cc2C1=O,/,-1,/,/,/,/
COc1ccc(C(=O)Nc2ccc3c(c2)C(=O)N(C)[C@@H]2CC[C@@H](CC(=O)NCC4CC4)O[C@H]2CO3)cc1,/,1,/,/,/,/
CCOC(=O)c1c(NC(=O)CCl)sc(CN(C)C)c1-c1ccccc1,50*,0,-3,-1,-2,90
CCCNC(=O)[C@@H]1[C@@H](CO)[C@@H]2Cn3c(ccc(C4=CCCCC4)c3=O)[C@@H]2N1Cc1ccccc1F,/,-1,/,/,/,/
O=c1cc2c(=O)oc3cc(O)c(O)oc3c2c(O)c1O,-9,-5,55*,/,/,/
O=C(NC(NC(=S)Nc1ccc(Cl)cc1Cl)C(Cl)(Cl)Cl)c1cccc([N+](=O)[O-])c1 (configuration not stated),37*,/,14,-268,-2,74
CCOC(=O)CSc1nc2cc(C)cc(C)c2cc1C#N,1,/,25,7,4,-8
Cc1ccc(CNC(=O)Nc2cccc(C)c2)cc1,-1,11*,-2,-3,-3,-1
CC(C)CN1CCN(CC#Cc2ccccc2)CC1CCO (configuration not stated),/,10*,4,-4,-1,1
Cc1ccc(/C=C2\NC(=S)NC2=O)cc1[N+](=O)[O-],2,0,-15,7,2,3
CCOC(=O)CSC1=NC(=O)/C(=C\c2ccc(OC(C)=O)cc2)S1,5,/,65*,-10,0,2
CC=Cc1ccc2n(c1=O)C[C@H]1[C@H](CO)[C@@H](C(=O)NCCc3ccccc3)N(C(=O)CC)[C@@H]21 (mixture of isomers),/,0,/,/,/,/
O=c1nc2s/c(=C\c3ccc(-c4ccccc4[N+](=O)[O-])o3)c(=O)n2nc1-c1ccccc1,64*,1,-255,/,/,/
Cc1ccc(-c2c3c([nH]c(=S)c2C#N)CCCC3)o1,5,/,88*,-2,3,-2
COCC(=O)N(C)C[C@H]1Oc2ncc(C#Cc3ccncc3)cc2C(=O)N([C@@H](C)CO)C[C@H]1C,/,0,/,/,/,/
COc1ccc(N(C(=O)Cc2cccs2)C(C(=O)NC2CCCC2)c2ccncc2)cc1 (configuration not stated),-5,2,4,7,2,-9
CC(N)C(=O)NC(C(=O)N1CCCC1C(=O)NC(c1ccccc1)c1ccccc1)C(C)C (configuration not stated),/,11*,3,-7,-1,-9
